For assay [1], the target named is PU.1 (IVT) (UniProt P17947 1-270). In words: protein-binding microarray (PBM); 20 mM HEPES pH 7.9, 100 mM NaCl, 1 mM DTT, 0.2 mg/mL BSA, 0.02% Triton X-100, 2% milk, 0.4 mg/mL salmon testes DNA; 1 h; temperature not stated; high values mean tight binding. Conditions: dsDNA, one strand shown. The essentials: (§1)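 Full-length untagged PU.1 was made by coupled human in vitro transcription/translation. It was bound for 1 h to custom double-stranded DNA microarrays carrying 20-bp genomic sites and single-nucleotide variants, 10 probes per site (5 per orientation). The binding buffer was HEPES pH 7.9 with 100 mM NaCl, 2% milk and salmon testes DNA. Bound protein was detected with anti-PU.1 and then a fluorescent secondary antibody. Binding is a z-score from scanned fluorescence after linear-regression normalisation.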

For assay [2] the target is unchanged. The assay is described as above. Conditions: dsDNA, one strand shown. The essentials:
as §1
The source holds these as a separate data set.

Whole data set: some 3,700 sequences, median “z-score” near 4, cut for the highest 2% near 8.4. Only a selection was taken, and the highest values are over-represented in it overall.

Take “GCCTAGCACGAAAAGAGGAAGTGTAACCAGTGCTAGGTCTTGATTCGCTTGACGCTGCTG”: the binding signal with PU.1 (IVT) [1] worked out at 8.52 z-score. In turn, “GCCTAGCACAGGAAGAGGAAGTGACAGATGTGCTAGGTCTTGATTCGCTTGACGCTGCTG” returned a binding signal with PU.1 (IVT) [2] of 6.27 z-score.

“GCCTAGCACAGAAAGAGGAAGTTATGTGCGTGCTAGGTCTTGATTCGCTTGACGCTGCTG” returned a binding signal in the assay with PU.1 (IVT) [1] of 8.58 z-score. On the same count and under the same terms, as for “GCCTAGCACAGAAAGAGGAAGTTCCCGTCGTGCTAGGTCTTGATTCGCTTGACGCTGCTG”, the figure is 8.56 z-score. Sequence “GCCTAGCACAGAAAGAGGAAGTCGAGGTGGTGCTAGGTCTTGATTCGCTTGACGCTGCTG” came in with a binding signal in the assay with PU.1 (IVT) [1] of 7.74 z-score. In the assay with PU.1 (IVT) [1], “GCCTAGCACAGAAAGAGGAAGTCTCTGCCGTGCTAGGTCTTGATTCGCTTGACGCTGCTG” came in with a binding signal of 7.37 z-score.

For “GCCTAGCACAGAAAGAGGAAATGACCTATGTGCTAGGTCTTGATTCGCTTGACGCTGCTG”, the binding signal with PU.1 (IVT) [2] was determined as 5.8 z-score. For “GCCTAGCACACCAGGAGGAAGTGGTTGCAGTGCTAGGTCTTGATTCGCTTGACGCTGCTG”, the binding signal with PU.1 (IVT) [2] was found to be 4.06 z-score. Sequence “GCCTAGCACCGAAAGAGGAAGTGCAACCAGTGCTAGGTCTTGATTCGCTTGACGCTGCTG” had a binding signal with PU.1 (IVT) [1] of 7.64 z-score.

“GCCTAGCACGATAAGAGGAAGTGCTCTGTGTGCTAGGTCTTGATTCGCTTGACGCTGCTG” came in with a binding signal with PU.1 (IVT) [2] of 6.52 z-score.

Regarding “GCCTAGCACTTTAAAGGGAAATGAAACTGGTGCTAGGTCTTGATTCGCTTGACGCTGCTG”, in the assay with PU.1 (IVT) [1], the binding signal turned out to be 1.39 z-score. In the assay with PU.1 (IVT) [2], “GCCTAGCACGAAAAGAGGAACAGCCTCTGGTGCTAGGTCTTGATTCGCTTGACGCTGCTG” came in with a binding signal of 5.13 z-score. In turn, “GCCTAGCACGAAAGGGGGAAGTGACTAAGGTGCTAGGTCTTGATTCGCTTGACGCTGCTG” showed a binding signal with PU.1 (IVT) [2] of 5.51 z-score. With “GCCTAGCACTCTCTGAGGAAGTGAAACTCGTGCTAGGTCTTGATTCGCTTGACGCTGCTG”, in the assay with PU.1 (IVT) [2], the binding signal was 2.86 z-score. Take “GCCTAGCACAGAAAGAGGAAGTGCTGAGGGTGCTAGGTCTTGATTCGCTTGACGCTGCTG”: the binding signal with PU.1 (IVT) [1] stood at 7.75 z-score. In turn, “GCCTAGCACAAAAAAAGGATATGAAAGTAGTGCTAGGTCTTGATTCGCTTGACGCTGCTG” gave a binding signal in the assay with PU.1 (IVT) [2] of 0.953 z-score. The sequence “GCCTAGCACAAAAAGAGGAACTGAATGTCGTGCTAGGTCTTGATTCGCTTGACGCTGCTG” registered a binding signal in the assay with PU.1 (IVT) [1] of 7.27 z-score. Take “GCCTAGCACGAAAGGAGGAAGTACTGTGGGTGCTAGGTCTTGATTCGCTTGACGCTGCTG”: the binding signal with PU.1 (IVT) [1] is 6.78 z-score. Still for that read-out and setting: to “GCCTAGCACAGAAAGAGGAAGTGGAAGAGGTGCTAGGTCTTGATTCGCTTGACGCTGCTG” belongs 8.16 z-score; to “GCCTAGCACAGAAAGAGGAAGTGCCTCTTGTGCTAGGTCTTGATTCGCTTGACGCTGCTG”, 8.4 z-score.

For the sequence “GCCTAGCACAGAAAGAGGAAGAGCTGCCAGTGCTAGGTCTTGATTCGCTTGACGCTGCTG”, the binding signal with PU.1 (IVT) [2] is 4.1 z-score.

In the assay with PU.1 (IVT) [2], “GCCTAGCACTCAAGGAGGAAGTGAGAGATGTGCTAGGTCTTGATTCGCTTGACGCTGCTG” yielded a binding signal of 4.31 z-score. The same measure, in the same setting: to “GCCTAGCACGTTTTGAGGAACTGAAACTCGTGCTAGGTCTTGATTCGCTTGACGCTGCTG” belongs 4.5 z-score; to “GCCTAGCACCGAAAAGGGAAATACTGTGAGTGCTAGGTCTTGATTCGCTTGACGCTGCTG”, 2.65 z-score. “GCCTAGCACAGAAAGAGGAAGAGAAACTAGTGCTAGGTCTTGATTCGCTTGACGCTGCTG” displayed a binding signal with PU.1 (IVT) [1] of 4.62 z-score. Take “GCCTAGCACAGAAGAAGGAAGTGAAAGAAGTGCTAGGTCTTGATTCGCTTGACGCTGCTG”: in the assay with PU.1 (IVT) [2], the binding signal came out at 4.5 z-score. Take “GCCTAGCACAGAAAGAGGAAGTGTTTATAGTGCTAGGTCTTGATTCGCTTGACGCTGCTG”: in the assay with PU.1 (IVT) [1], the binding signal was 8.43 z-score. Regarding “GCCTAGCACAGAAAGAGGAAGTGAAGCTAGTGCTAGGTCTTGATTCGCTTGACGCTGCTG”, in the assay with PU.1 (IVT) [1], the binding signal was 8.64 z-score. “GCCTAGCACAGAAAGAGGAAGACTAGTGTGTGCTAGGTCTTGATTCGCTTGACGCTGCTG”: the binding signal with PU.1 (IVT) [2] stood at 3.78 z-score. Turning to “GCCTAGCACAGAAAGAGGAAGTGACTCAGGTGCTAGGTCTTGATTCGCTTGACGCTGCTG”, the binding signal with PU.1 (IVT) [1] is 8.06 z-score. In the assay with PU.1 (IVT) [1], “GCCTAGCACAGAAAGAGGAAGTGGGTGTTGTGCTAGGTCTTGATTCGCTTGACGCTGCTG” registered a binding signal of 8 z-score.

As to “GCCTAGCACAGAAAGAGGAAGTGATGTTAGTGCTAGGTCTTGATTCGCTTGACGCTGCTG”, in the assay with PU.1 (IVT) [1], the binding signal was 8.46 z-score. “GCCTAGCACAGAAAGAGGAAGTGATTGAAGTGCTAGGTCTTGATTCGCTTGACGCTGCTG” displayed a binding signal with PU.1 (IVT) [1] of 8.32 z-score. With “GCCTAGCACTCCAGGAGGAACTGAAAGCTGTGCTAGGTCTTGATTCGCTTGACGCTGCTG”, the binding signal in the assay with PU.1 (IVT) [1] turned out to be 1.74 z-score.

The sequence “GCCTAGCACAAAAAGAGGAAATGATTTACGTGCTAGGTCTTGATTCGCTTGACGCTGCTG” showed a binding signal with PU.1 (IVT) [1] of 6.97 z-score.

In the assay with PU.1 (IVT) [2], “GCCTAGCACGAAAACAGGAACTGCAAATAGTGCTAGGTCTTGATTCGCTTGACGCTGCTG” yielded a binding signal of 6 z-score. In the assay with PU.1 (IVT) [1], “GCCTAGCACGAAAAGAGGAAGTCAAACTAGTGCTAGGTCTTGATTCGCTTGACGCTGCTG” came in with a binding signal of 8.35 z-score. For the sequence “GCCTAGCACAGAAAGAGGAAGTCAAAACAGTGCTAGGTCTTGATTCGCTTGACGCTGCTG”, the binding signal with PU.1 (IVT) [1] was determined as 7.68 z-score. In turn, “GCCTAGCACGAAAAGAGGAAGTCAAACGAGTGCTAGGTCTTGATTCGCTTGACGCTGCTG” yielded a binding signal in the assay with PU.1 (IVT) [1] of 8.02 z-score. For the sequence “GCCTAGCACGGAAAGAGGAAGTCAAACTAGTGCTAGGTCTTGATTCGCTTGACGCTGCTG”, the binding signal in the assay with PU.1 (IVT) [1] was found to be 7.68 z-score. Consider “GCCTAGCACAAAAAGAGGAAGTCAAACAAGTGCTAGGTCTTGATTCGCTTGACGCTGCTG”, for which, in the assay with PU.1 (IVT) [1], the binding signal amounted to 8.71 z-score. The same measure, in the same setting: to “GCCTAGCACAAAAAGAGGAAGGGAAACTAGTGCTAGGTCTTGATTCGCTTGACGCTGCTG” belongs 5.12 z-score. Turning to “GCCTAGCACAAAAACAGGAAGTCAAAGGAGTGCTAGGTCTTGATTCGCTTGACGCTGCTG”, in the assay with PU.1 (IVT) [1], the binding signal was 7.11 z-score. As for “GCCTAGCACAAAAAGAGGAAGAGAAACTAGTGCTAGGTCTTGATTCGCTTGACGCTGCTG”, in the assay with PU.1 (IVT) [1], the binding signal was determined as 5.79 z-score. For the sequence “GCCTAGCACAAAAAGAGGAAGTCAAACTAGTGCTAGGTCTTGATTCGCTTGACGCTGCTG”, the binding signal in the assay with PU.1 (IVT) [1] stood at 8.48 z-score.

For the origin of these results see paper PMC6451091, “NextPBM: a platform to study cell-specific transcription factor binding and cooperativity”.
